# Laboratory results taken from ChEMBL document CHEMBL4513216, “Probing the Open Global Health Chemical Diversity Library for Multistage-Active Starting Points for Next-Generation Antimalarials” (ACS Infect Dis, 2020).
# The campaign covered roughly 69,000 compounds. About 8,600 (12%) showed an effect of 50% or more. For the sample, strong results were picked, then their nearest neighbours and some compounds at random.
# Tested on: Plasmodium berghei
# Assay: Screen against P. berghei liver stage (PbLuc), transformed with Luciferase, at 10uM
# Format: functional, HepG2
# Conditions: tested at 10 uM
row,Compound,INHIBITION
1,CN(C)c1ccc(NC(=O)c2ccnn2C)nc1,-62.7%
2,O=C(Nc1ccc(F)cc1)N1C[C@@H]2C[C@H](C(=O)N3CCOCC3)[C@H](C1)O2,1.58%
3,CC(NC(=O)CCCn1cnc2ccccc2c1=O)c1ncn[nH]1 (configuration not stated),11.1%
4,CNC(=O)c1nc2c(s1)CCN(C(=O)c1cccc(OC)c1)CC2,-78%
5,O=C1NC2(CCN(C(=O)c3ccc(Cl)cc3)CC2)CC1c1ccccc1 (configuration not stated),14%
6,COc1cccc2sc(N3CCN(C(=O)c4cc(C)on4)CC3)nc12,17.1%
7,Cc1nn(-c2ccccc2)c(C)c1-c1ccnc(N2CCC(O)CC2)n1,20.2%
8,COc1cc(CN2CCN(c3cccc(OC)c3)C(=O)C2)cc(OC)c1,58.5%
9,CN1CCN(CC2CC2)C(=O)c2cnc(N3CCOCC3)nc21,26.3%
10,Cc1csc(CNC(=O)N(C)Cc2ccncc2)n1,-53.6835%
11,CN1CCC(NC(=O)NCc2csc(Br)c2)CC1,45.9%
12,CC(=O)N1CCCCC1c1nc(N)ncc1-c1ccccc1 (configuration not stated),38.1%
13,C[C@H](NC(=O)N1CCC(Cc2ccccc2)CC1)C(=O)O,27.5%
14,CCNC(=O)NC(=O)CNc1cc(C#N)ccc1OCC,-9.76%
15,Cc1ccc(C(=O)Nc2ccc(N(C)C)nc2)n1C,-130%
16,COCCn1cnnc1CN(C)c1nc(N)ncc1C,0.897%
17,COCCC(=O)N1CC2(CCN(Cc3ccccc3Cl)CC2)C1,69.5%
18,CC(C)=CCN1C[C@@H]2CC[C@H]1CN(Cc1cc(=O)[nH]c(=O)[nH]1)C2,39%
19,Cc1ccc(N2CCc3c(CN(C)Cc4ccco4)cncc3C2)nn1,-11.2%
20,CCNc1cc2c(nn1)CCN(C(=O)Cc1ccc(C)nc1)C2,-42.1%
21,COC(=O)c1ccc(S(=O)(=O)N2CCCn3ncnc32)s1,3.84%
22,CCn1cc(S(=O)(=O)NC(=O)CCc2c[nH]c3ccccc23)cn1,61.5%

row,Compound,INHIBITION
1,Cc1csc(NC(=O)CN2CCC(c3ccnn3CCO)CC2)n1,66%
2,Cn1cc(CN2CCC3(CC2)NC(=O)CC3c2ccncc2)cn1 (configuration not stated),14.6%
3,COc1ccc(CN2CCC3(CC2)C(C(=O)O)CC(=O)N3C)cc1Cl (configuration not stated),39.9%
4,CCn1c(C)nc2cc(NC(=O)CC3CCCCO3)ccc21 (configuration not stated),27.5375%
5,Cc1cncnc1C1CCN(C(=O)C2(C)CCCCN2C)CC1 (configuration not stated),1.45%
6,Cc1cc(C)n(CC2CCCN2Cc2nc(N)c3ccccc3n2)n1 (configuration not stated),37.9%
7,CN(C)C(=O)N1C[C@H]2CC[C@@H](C1)N(Cc1ccc3nsnc3c1)C2,21.8%
8,CCc1nsc(N2CCN(CC(=O)NCc3cccnc3)CC2)n1,78.1%
9,Cc1nn(C)c(Cl)c1C1CCCN1CC(=O)NC1CCCC1 (configuration not stated),53%
10,Cc1cc(CN2CCC(CNS(=O)(=O)c3ccc(Br)s3)CC2)c(C)o1,79%
11,NS(=O)(=O)CC1CCCN1CCOc1ccccc1F (configuration not stated),37.9%
12,Fc1cc(Oc2ccc(C(F)(F)F)cn2)cc(F)c1CN1CCCC1,78.9%
13,O=C(c1cccnc1)N(CCO)Cc1cc(Br)ccc1F,-5.1%
14,CCc1nc2ccccc2c(=O)n1CC1(O)CCNCC1,28%
15,CCc1nnc(N2C[C@@H](NC(C)=O)[C@H](c3ccc(C)o3)C2)s1,44.3%
16,OC(CN1CCOCC1)c1ccc(Br)cc1 (configuration not stated),1.56%
17,O=C(CCCN1CCCCC1)N1CCN(C(=O)c2nc[nH]n2)CC1,-15.5%
18,O=C1CCC2(CCC(NC(=O)NCc3cccnc3)CC2)N1 (configuration not stated),35.8%
19,Cc1nn(C)c2nc(-c3ccccn3)nc(NCCCOC(C)C)c12,5.46%
20,CNc1nc(CNC(=O)Nc2cc(Cl)ccc2F)cs1,-41.85%
21,COc1ccc(-c2nnc(SC(C)C(=O)NC(C)(C)C)[nH]2)c(OC)c1 (configuration not stated),82.5%
22,CCS(=O)(=O)NCC(=O)N1CC2(CCCC2)c2c(F)cccc21,62.4%

row,Compound,INHIBITION
1,CNC(=O)c1ccc(C(=O)N2CCCC(n3nc(C)cc3C)C2)cn1 (configuration not stated),-11.9%
2,Cc1c(C(=O)N2CCC(O)(CN(C)C)C2)c2ccccc2n1C (configuration not stated),35.2%
3,CN1CCN(C2COC3(CCN(Cc4ccc(F)cc4)CC3)C2)CC1 (configuration not stated),54.4%
4,O=C1N(CCc2ccccc2)CCCC12CCN(C(CO)CO)C2 (configuration not stated),-33.9%
5,CCOc1cc(-c2cc(=O)n3c(n2)CCCCC3)ccc1O,-6.09%
6,Cc1cc(CN2CCCC2)cc(Oc2ccc(C(F)(F)F)cn2)c1,61.9%
7,COc1ncccc1C(=O)Nc1cccc(C[S+](C)[O-])c1C (configuration not stated),-32.2%
8,CC(C)NC(=O)CC1CC2(CCN(S(C)(=O)=O)CC2)c2ccccc21 (configuration not stated),18.5%
9,O=C(O)c1cnc(OCC2CC2)c(Br)c1,-4.56%
10,Cn1ncc2c(NCC(=O)N3CCNCC3)nc(C(C)(C)C)nc21,16.8%
11,Cc1cc(NC(=O)N2CCCC2C(C)(C)O)c2ncccc2c1 (configuration not stated),35.4%
12,c1ccc(Cn2cccn2)c(CNCc2cnc(N3CCCC3)nc2)c1,22.6%
13,COc1c(C(=O)NCC(C)Sc2ccccc2)c(C)nn1C (configuration not stated),29.1%
14,CCOc1cc(CN(C)CC(=O)O)ccc1OC(F)F,21%
15,O=C1NCCN1C1CCN(Cc2nc(-c3ccsc3)no2)CC1,85.4%
16,CCC(CC)NC(=O)c1nc2n(n1)-c1ccccc1S(=O)(=O)N2,-9.07%
17,CSC(C)C(=O)NS(=O)(=O)c1ccc(F)c(C(F)(F)F)c1 (configuration not stated),25%
18,CS(=O)(=O)NCC1(O)CCCN(C(=O)CCn2cc(Cl)cn2)CC1 (configuration not stated),-28.7%
19,Cc1nn(C(C)C)cc1S(=O)(=O)N(C)Cc1nonc1C,11.8%
20,CSCC[C@H](NC(=O)CCn1cc(C(C)=O)c2ccccc21)C(=O)O,-35.7%
21,Cc1cccc(CN(C(=O)CS(C)(=O)=O)C(C)C)c1,-12.9%
22,CC(C)N(C)C(=O)COc1ccc(-c2noc(C3CCCO3)n2)cc1 (configuration not stated),-59.4%

row,Compound,INHIBITION
1,CCn1nc(C)c2nnn(CC(=O)Nc3cccc(C)c3)c(=O)c21,42.4%
2,Cc1cnn(CC2CCCCN2Cc2nnsc2Cl)c1 (configuration not stated),-17.6%
3,COCCn1ccnc1C1CCCN(C(=O)CSc2nnc(C)o2)C1 (configuration not stated),20.9%
4,COCCO[C@H]1CCN(Cc2cnn(C)c2)[C@H]1Cc1cccnc1,9.51%
5,Cc1nc(-c2ccccc2)cc2nn(CC(N)=O)c(=O)n12,28.6%
6,O[C@@H]1CN(CC2CC2)CC[C@H]1N1CCN(c2ccccc2F)CC1,53.6%
7,CCn1cc(-c2cc(C(=O)N3CCOCC3)c3cc(Cl)ccc3n2)cn1,12.9%
8,CN(Cc1ccco1)C1CCC12CCN(C(=O)c1ccnnc1)CC2 (configuration not stated),-39.3%
9,CCn1nc(C)cc1S(=O)(=O)N1CCC2(CCCN(C(C)C)C2=O)C1 (configuration not stated),58.6%
10,c1cc(C2CC2)n2cnc(C3CN(Cc4nccs4)CCO3)c2c1 (configuration not stated),15.7%
11,O=C(CCCn1cncn1)NC1CCc2nccn2C1 (configuration not stated),62.1%
12,CCc1cc(NC(=O)C2CCCN(C(=O)c3ccncc3)C2)[nH]n1 (configuration not stated),8.86%
13,CCC1COC2(CCN(C(=O)c3ccco3)CC2)C1 (configuration not stated),22.9%
14,CCc1nc(N2CCCN(c3ncccn3)CC2)c2cnn(C)c2n1,33.3%
15,CC(c1ccccn1)N(C)Cc1ccc(-n2ccnc2)cc1 (configuration not stated),37.6%
16,CCCn1cc(NC(=O)c2cccc(CN3CC[C@H](O)C3)c2)nn1,65.6%
17,Cc1ccc(C2(O)CCN(C(=O)c3cccc(S(C)(=O)=O)c3)CC2)nc1,-6.09%
18,COCC(=O)N1CCN(CC2CC2)c2ncccc2C1,-18.6%
19,Cc1nn(C)c(C)c1NC(=O)c1cccc(CN2CC[C@H](O)C2)c1,56.6%
20,Cc1nc2sc(C(=O)N3CCNC(=O)C3)c(C)c2c(=O)[nH]1,-4.35%
21,O=C(c1nn[nH]c1Nc1ccc(Cl)cc1)N1CCSCC1,11.8%
22,CCc1ccc(CN2CCOC(Cc3cccc(F)c3)C2)nc1 (configuration not stated),22%

row,Compound,INHIBITION
1,O=C(NCC1CC1)c1cc(C2CC2)nc2onc(C3CCCNC3)c12 (configuration not stated),-3.11%
2,O=C(c1ccncc1)N1CCOC2(COCCN(c3cccnc3)C2)C1 (configuration not stated),31.4%
3,COc1cccc(N2CC3(CCN(C(=O)NC(C)C)C3)CC2=O)c1 (configuration not stated),-11.2%
4,CNC(=O)[C@@H]1CN(C(=O)COC)C[C@H]1c1ccnc(N2CCCC2)n1,21.7%
5,O=C1CC(c2cccnc2)c2c(c(C(=O)O)cn2-c2ccc(Cl)cc2)N1 (configuration not stated),20%
6,Cc1nnsc1C(=O)N1CC[C@H](c2ccccc2)[C@@H]2[C@H]1CCCCN2C,70.1%
7,CC1CCN(CCNC(=O)c2ccn(-c3ccc(F)cc3)n2)CC1,-43.5%
8,CCn1nc(C)c2nc(C(C)C)nc(N3CCOCC3)c21,-38.8%
9,COc1ncccc1CNCc1c(C)nn(C)c1N1CCOCC1,-10.1%
10,CN(C)S(=O)(=O)N1CCCC(c2nccnc2-c2cccc(Cl)c2)C1 (configuration not stated),5.37%
11,NC(=O)CN(Cc1ncc(-c2ccccc2)o1)C1CCCC1,-32%
12,CCOc1ccnc(N2CCN(C(=O)CCc3ccncc3)CC2)n1,-17%
13,Cc1ccc(S(=O)(=O)NCCCN2CCC(O)CC2)cc1Cl,51.4%
14,Cc1ccc2c(n1)N(CC(C)C)CCN(C(=O)Cc1ccccn1)C2,2.41%
15,Cc1nccc(CNC(=O)NCCC(=O)N2CCCc3ccccc32)n1,-15%
16,CNc1ccc(C2CN(c3nc(C)cc(C)n3)CCO2)nc1 (configuration not stated),-7.9%
17,Cn1ccc2c(NC(=O)Cn3ncc4c(c3=O)CCCC4)cccc21,74.1%
18,COc1ccc(C)cc1NC(=O)Nc1cnc(N2CCN(C)CC2)nc1,38.7%
19,CCc1nc2n(n1)CC(NCc1cnc(-c3ccccc3)nc1)CC2 (configuration not stated),31.9%
